From PubChem BioAssay (Tox21) come the findings set out here.

A short description of assay [1]: qHTS assay to identify small molecule antagonists of the thyroid receptor (TR) signaling pathway - cell viability counter screen (AID 743064). Note: nearly all actives have a fitted effect of over 50% in size. Summed up:
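GH3.TRE-Luc rat pituitary cells dosed after 4 hr plating, co-stimulated with T3 at 1 nM final, incubated 23.5 h at 37 C. Viability measured in the same wells by CellTiter-Fluor fluorescence after 30 min further at 37 C.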
Background: In qHTS, concentration-response curves come from the screen itself.

The nature of assay [2]: qHTS assay to identify small molecule antagonists of the thyroid receptor (TR) signaling pathway (AID 743065). Note: series mostly up to about 70 µM; nearly all actives have a fitted effect of over 55% in size. In outline:
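Antagonism measured as loss of luciferase signal in GH3 cells stably carrying a TRE-luciferase reporter, co-treated with compound and T3 (1 nM final) for 23.5 h at 37 C. Viability was read in the same well by CellTiter-Fluor.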

The subject of assay [3] is thyroid hormone receptor (rat, GH3 cells). The assay can be described thus: qHTS assay to identify small molecule agonists of the thyroid receptor (TR) signaling pathway (AID 743066; calls by dose curve).
Assay [4] concerns the target Estrogen receptor (Homo sapiens) (UniProt P03372). Description: qHTS assay to identify small molecule antagonists of the estrogen receptor alpha (ER-alpha) signaling pathway (AID 743069; active = well fitted curve in the direction sought with a large enough effect in the signal ratio in the repeat runs, not every such curve was filed as active; the % refers to the signal ratio). In outline: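 Fluorescence intensity from a beta-lactamase FRET substrate served as the read-out. Cells: HEK293 with stably integrated ER-alpha-UAS-bla reporter. Agonist 17beta-estradiol was co-added with compounds; incubation 18 hr at 37C, substrate 2 hr at room temperature.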

A short description of assay [5]: qHTS assay to identify small molecule antagonists of the estrogen receptor alpha (ER-alpha) signaling pathway - cell viability counter screen (AID 743074; calls by dose curve; note: nearly all actives have a fitted effect of over 45% in size).
For assay [6], the target named is Estrogen receptor (Homo sapiens) (UniProt P03372). Description: qHTS assay to identify small molecule agonists of the estrogen receptor alpha (ER-alpha) signaling pathway (AID 743075; calls by dose curve).
Estrogen receptor (Homo sapiens), sequence (P03372 whole entry, looked up): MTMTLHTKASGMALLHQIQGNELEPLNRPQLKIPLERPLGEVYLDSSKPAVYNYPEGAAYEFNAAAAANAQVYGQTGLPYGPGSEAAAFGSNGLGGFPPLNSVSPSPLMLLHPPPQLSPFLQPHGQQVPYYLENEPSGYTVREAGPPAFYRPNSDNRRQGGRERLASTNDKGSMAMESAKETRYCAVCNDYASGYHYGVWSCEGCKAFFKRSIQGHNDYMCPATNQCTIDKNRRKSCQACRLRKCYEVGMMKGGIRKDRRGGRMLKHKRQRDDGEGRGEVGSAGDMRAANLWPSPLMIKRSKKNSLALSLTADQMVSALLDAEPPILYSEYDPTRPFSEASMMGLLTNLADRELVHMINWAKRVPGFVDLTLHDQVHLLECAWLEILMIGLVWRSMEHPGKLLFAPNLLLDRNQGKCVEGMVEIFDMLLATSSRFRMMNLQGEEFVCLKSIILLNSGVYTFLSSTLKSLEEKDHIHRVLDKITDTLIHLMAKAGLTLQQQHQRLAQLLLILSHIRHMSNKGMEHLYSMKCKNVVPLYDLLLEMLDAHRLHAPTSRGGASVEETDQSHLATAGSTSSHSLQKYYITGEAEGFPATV
For assay [7] the target is unchanged. Description: qHTS assay to identify small molecule agonists of the estrogen receptor alpha (ER-alpha) signaling pathway using the BG1 cell line (AID 743079). Note: nearly all actives have a fitted effect of over 20% in size. Note: potency is the fitted concentration of half-maximal effect.
The nature of assay [8]: qHTS assay to identify small molecule antagonists of the estrogen receptor alpha (ER-alpha) signaling pathway using the BG1 cell line (AID 743080; calls by dose curve;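 note: BG1 cells stimulated with 17beta-estradiol alongside compound; series mostly up to about 70 µM; nearly all actives have a fitted effect of over 25% in size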). In outline:
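Seeding, 24 h rest, compound transfer from DMSO, 17beta-estradiol addition, 21.5 h incubation, CellTiter-Fluor (30 min, 37 C), then ONE-Glo (30 min, room temperature): this sequence was run on BG1-Luc-4E2 reporter cells.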

Assay [9] in a line: qHTS assay to identify small molecule antagonists of the estrogen receptor alpha (ER-alpha) signaling pathway using the BG1 cell line - cell viability counter screen (AID 743081).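 Note: compound given together with 17beta-estradiol as the ER stimulus; series mostly up to about 70 µM; nearly all actives have a fitted effect of over 45% in size.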
Another assay concerns the target Aromatase (Homo sapiens) (UniProt P11511). Description: qHTS assay to identify aromatase inhibitors (AID 743083). Note: series mostly up to about 70 µM; nearly all actives have a fitted effect of over 55% in size.
Assay [10] is described as follows: qHTS assay to identify aromatase inhibitors - cell viability counter screen (AID 743084).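 Note: cells stimulated with testosterone during compound exposure; nearly all actives have a fitted effect of over 55% in size.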
The target in assay [11] is Aryl hydrocarbon receptor (Homo sapiens) (UniProt P35869). The assay can be described thus: qHTS assay to identify small molecule that activate the aryl hydrocarbon receptor (AhR) signaling pathway (AID 743085).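 Note: HG2L7.5c1 human HepG2 liver cells with stably integrated DRE-driven firefly reporter; series mostly up to about 70 µM; nearly all actives have a fitted effect of over 15% in size.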 In outline: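 HepG2 cells stably carrying a 20-DRE firefly luciferase reporter (HG2L7.5c1) treated with compound for 24 hr at 37C. Luciferase read by ONE-Glo luminescence, with CellTiter-Fluor viability read first.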
Aryl hydrocarbon receptor (Homo sapiens), sequence (P35869 whole entry, looked up): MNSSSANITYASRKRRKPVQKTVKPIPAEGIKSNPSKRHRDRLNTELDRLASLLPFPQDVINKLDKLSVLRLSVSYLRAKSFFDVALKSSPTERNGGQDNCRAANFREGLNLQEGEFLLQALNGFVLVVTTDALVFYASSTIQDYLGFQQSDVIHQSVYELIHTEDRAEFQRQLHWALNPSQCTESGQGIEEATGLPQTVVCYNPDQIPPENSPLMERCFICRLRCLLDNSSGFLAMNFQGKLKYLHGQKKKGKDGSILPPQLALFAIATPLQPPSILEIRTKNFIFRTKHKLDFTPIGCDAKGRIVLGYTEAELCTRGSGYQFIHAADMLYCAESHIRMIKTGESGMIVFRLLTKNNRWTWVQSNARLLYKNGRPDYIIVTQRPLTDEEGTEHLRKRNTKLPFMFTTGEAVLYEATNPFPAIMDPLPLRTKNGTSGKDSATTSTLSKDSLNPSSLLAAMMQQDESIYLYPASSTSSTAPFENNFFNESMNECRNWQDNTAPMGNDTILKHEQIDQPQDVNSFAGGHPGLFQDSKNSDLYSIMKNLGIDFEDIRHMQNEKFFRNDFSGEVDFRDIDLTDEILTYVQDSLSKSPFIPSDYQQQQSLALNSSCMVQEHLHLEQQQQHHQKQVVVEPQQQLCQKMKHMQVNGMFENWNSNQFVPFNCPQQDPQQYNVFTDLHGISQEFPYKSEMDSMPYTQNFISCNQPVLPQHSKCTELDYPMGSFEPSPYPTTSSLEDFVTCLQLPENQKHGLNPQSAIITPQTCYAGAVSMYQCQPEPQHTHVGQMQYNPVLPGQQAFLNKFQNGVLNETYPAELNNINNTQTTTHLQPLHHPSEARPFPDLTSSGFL

Assay [12] in a line: qHTS assay to identify small molecule that activate the aryl hydrocarbon receptor (AhR) signaling pathway - cell viability counter screen (AID 743086). Note: series mostly up to about 70 µM; nearly all actives have a fitted effect of over 45% in size. In outline:
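Cytotoxicity counter screen: CellTiter-Fluor signal (30 min, 37 C) in 4000 HepG2 cells/well carrying the DRE-luciferase reporter, following 24 h compound exposure at 37 C.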

The target in assay [13] is Peroxisome proliferator-activated receptor gamma (Homo sapiens) (UniProt P37231). The assay can be described thus: qHTS assay to identify small molecule agonists of the peroxisome proliferator-activated receptor gamma (PPARg) signaling pathway (AID 743094; active = well fitted activation curve with a large enough effect in the signal ratio in the repeat runs, not every such curve was filed as active; the % refers to the signal ratio). In outline: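 Agonist activity was taken from a beta-lactamase reporter (FRET substrate, 1 h at room temperature) in HEK293H cells carrying a PPARg UAS-bla construct. Compounds in DMSO were incubated 17 h at 37C after a 5 h cell pre-incubation.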
Peroxisome proliferator-activated receptor gamma (Homo sapiens), sequence (P37231 whole entry, looked up): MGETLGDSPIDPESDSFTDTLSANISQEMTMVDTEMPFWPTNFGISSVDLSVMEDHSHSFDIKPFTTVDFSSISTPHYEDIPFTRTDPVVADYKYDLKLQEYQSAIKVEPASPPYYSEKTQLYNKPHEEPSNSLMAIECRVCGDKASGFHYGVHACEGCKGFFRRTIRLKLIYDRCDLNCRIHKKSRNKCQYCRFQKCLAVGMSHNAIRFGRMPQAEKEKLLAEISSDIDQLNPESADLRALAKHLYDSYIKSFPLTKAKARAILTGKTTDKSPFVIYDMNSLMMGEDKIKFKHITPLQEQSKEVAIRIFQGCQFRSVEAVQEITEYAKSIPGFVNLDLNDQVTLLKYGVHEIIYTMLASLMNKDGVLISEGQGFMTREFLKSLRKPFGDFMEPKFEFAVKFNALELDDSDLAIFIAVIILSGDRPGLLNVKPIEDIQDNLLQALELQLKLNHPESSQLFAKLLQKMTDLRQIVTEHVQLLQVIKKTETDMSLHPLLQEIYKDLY

Assay [14] has the same target. The assay can be described thus: qHTS assay to identify small molecule antagonists of the peroxisome proliferator-activated receptor gamma (PPARg) signaling pathway (AID 743191; calls by dose curve; note: series mostly up to about 63 µM; nearly all actives have a fitted effect of over 30% in size). Summed up:
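Beta-lactamase reporter under UAS control in HEK293H PPARg-bla cells; compound treatment 17 h at 37C. Read-out: fluorescence intensity after 1 h room-temperature incubation with LiveBLAzer B/G FRET substrate.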

The nature of assay [15]: qHTS assay to identify small molecule antagonists of the peroxisome proliferator-activated receptor gamma (PPARg) signaling pathway - cell viability counter screen (AID 743194). Note: nearly all actives have a fitted effect of over 55% in size. Summed up: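 Viability was measured as CellTiter-Glo luminescence in GeneBLAzer PPARg UAS-bla HEK293H cells. These cells had been exposed 17 h at 37 C to compounds together with rosiglitazone at 50 nM final, with the beta-lactamase readout taken in the same wells.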

The nature of assay [16]: qHTS assay for small molecule agonists of the antioxidant response element (ARE) signaling pathway (AID 743202; active = well fitted activation curve with a large enough effect in the signal ratio in the repeat runs, not every such curve was filed as active; the % refers to the signal ratio). Summed up:
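Beta-lactamase reporter activity, read as fluorescence intensity, reflects ARE/Nrf2 pathway induction in HepG2 cells after 16 h compound exposure at 37 C; substrate loading was 2 h at room temperature.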

Assay [17] can be described thus: qHTS assay for small molecule agonists of the antioxidant response element (ARE) signaling pathway - cell viability counter screen (AID 743203; calls by dose curve; note: nearly all actives have a fitted effect of over 55% in size). Summed up:
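Viability counter screen: CellTiter-Glo luminescence, read after 30 min at room temperature, in ARE-bla HepG2 wells. Compound exposure lasted 16 h at 37C/5% CO2, following a 5 h pre-incubation of the cells after plating.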

A short description of assay [18]: qHTS assay for small molecule activators of the heat shock response signaling pathway - cell viability counter screen (AID 743209). Note: nearly all actives have a fitted effect of over 50% in size. Summed up: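 Cytotoxicity counter screen run in the same wells as the heat-shock bla reporter assay: HeLa HSE-bla cells, 5 h compound exposure at 37 C, viability read by CellTiter-Glo luminescence.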
A short description of assay [19]: qHTS assay for small molecule activators of the heat shock response signaling pathway (AID 743210; active = well fitted activation curve with a large enough effect in the signal ratio in the repeat runs, with a control signal flat, not every such curve was filed as active; the % refers to the signal ratio;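 note: HeLa cells with beta-lactamase reporter driven by heat shock elements; series mostly up to about 63 µM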). In outline:
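Fluorescence from a cleaved B/G FRET substrate (2.5 h, room temp) reports HSE-driven beta-lactamase in HeLa cells treated 5 h at 37 C with DMSO-dissolved compounds.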

Structures are written as SMILES. Results filed as inconclusive are left out. Values without a mark were called inactive. Calls of active or inactive are those of the source. Unless noted, calls come from the whole dose curve; as a rule, active = well fitted curve in the direction sought with a large enough effect in the repeat runs; inconclusive = weak or mixed curves; inactive = no such curve, though single readings can be large; an effect the other way counts as inactive or inconclusive.
% is set by controls: 0 for no effect and ±100 for the full control effect.

Aromatase (Homo sapiens), sequence (P11511 whole entry, looked up): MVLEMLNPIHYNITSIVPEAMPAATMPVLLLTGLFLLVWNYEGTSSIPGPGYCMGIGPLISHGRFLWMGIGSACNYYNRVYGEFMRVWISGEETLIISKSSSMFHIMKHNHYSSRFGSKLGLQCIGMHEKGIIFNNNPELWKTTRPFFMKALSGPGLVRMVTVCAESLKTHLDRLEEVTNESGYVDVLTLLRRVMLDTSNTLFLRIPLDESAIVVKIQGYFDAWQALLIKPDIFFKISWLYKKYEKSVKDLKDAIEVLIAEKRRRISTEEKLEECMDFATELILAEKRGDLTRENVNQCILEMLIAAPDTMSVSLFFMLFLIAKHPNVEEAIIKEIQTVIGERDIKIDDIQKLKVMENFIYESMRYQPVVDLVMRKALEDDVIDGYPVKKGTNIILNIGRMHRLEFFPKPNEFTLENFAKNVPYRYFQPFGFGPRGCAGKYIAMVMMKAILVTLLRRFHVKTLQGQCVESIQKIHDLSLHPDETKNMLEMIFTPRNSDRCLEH

As for `CC(C)(O)c1ccccc1`, the Potency entry in [1], in assay [2], in assay [3], in assay [4], in [6] and in assay [7] was “inactive” each time. The Potency result (in assay [8]; in the assay with Aromatase (Homo sapiens); in [10]; in assay [11]; in assay [12]; in assay [15]) was “inactive” in each case. For the same compound, in [16], the Potency result is “inactive”. In addition, the call in assay [5], in assay [9], in assay [13], in assay [14], in [17] and in assay [18] was inactive.

With `CCCCCOC(=O)Nc1nc(=O)n([C@@H]2O[C@H](C)[C@@H](O)[C@H]2O)cc1F`, the Potency result in assay [1], in assay [2], in [3], in [4], in [6] and in assay [7] was “inactive” throughout. Further, the Potency entry (in assay [8]; in the assay with Aromatase (Homo sapiens); in [10]; in [11]; in assay [12]; in assay [15]) was “inactive” each time. Also, the call in assay [5], in [9], in assay [13], in [14], in [17] and in assay [18] was inactive. Besides, the compound was classed as inactive in assay [19].

On to `CC1CCN(CCCC(=O)c2ccc(F)cc2)CC1`, for which the Potency result in assay [1], in assay [2], in assay [3], in [4], in [6] and in assay [7] was “inactive” in each case. Further, the Potency result (in [8]; with Aromatase (Homo sapiens); in assay [10]; in assay [11]; in assay [12]; in assay [15]) was “inactive” throughout. For the same compound, the Potency entry in assay [16] was “inactive”. For the same compound, the result in [5], in [9], in assay [13], in [14], in assay [17] and in [18] was inactive. In [19], the result was inactive.

As for `CC(C)N1C(=O)c2ccccc2C1=O`, the Potency entry in assay [1], in assay [2], in assay [3], in assay [4], in [6] and in assay [7] was “inactive” in each case. Besides, the Potency result (in assay [8]; with Aromatase (Homo sapiens); in assay [10]; in [11]; in assay [12]; in [15]) was “inactive” in each case. Besides, the compound was called inactive in [5], in assay [9], in [13], in assay [14], in assay [17] and in [18]. Further, in assay [19], the call was inactive.

Regarding `CCCCCCCCCCCCCCCCCC(=O)OCCCCCCCCCCCCCC(C)C`, the Potency result in assay [1], in [2], in assay [3], in [4], in assay [6] and in assay [8] was “inactive” each time. For the same compound, the Potency entry (with Aromatase (Homo sapiens); in assay [10]; in [11]; in [12]; in assay [16]) was “inactive” throughout. The compound was called inactive in [5], in assay [9], in [13], in assay [14], in [17] and in [18]. The compound was classed as inactive in [19]. Also, the Potency in assay [7] is 56.4 µM (active).

In the case of `CCCC(C)C(=O)O` (stereo not drawn), the Potency result in assay [1], in assay [2], in assay [3], in assay [4], in assay [6] and in assay [7] was “inactive” throughout. In addition, the Potency entry (in [8]; with Aromatase (Homo sapiens); in [10]; in assay [11]; in [12]; in [15]) was “inactive” in each case. In addition, the compound was called inactive in [5], in assay [9], in [13], in assay [14], in assay [17] and in [19].

Consider `NCC[C@H](O)C(=O)N[C@@H]1C[C@H](N)[C@@H](O[C@H]2O[C@H](CN)[C@@H](O)[C@H](O)[C@H]2O)[C@H](O)[C@H]1O[C@H]1O[C@H](CO)[C@@H](O)[C@H](N)[C@H]1O`, for which the Potency entry in assay [1], in [2], in [3], in [4], in [6] and in [8] was “inactive” throughout. Also, the Potency result (in the assay with Aromatase (Homo sapiens); in assay [10]; in assay [11]; in [12]) was “inactive” each time. The compound was classed as inactive in assay [5] and in assay [9]. The Potency in assay [7] is 23.7 µM (active). Further, the ratio activity, negative = inhibition in [14] was 0.895% [at 0.55 µM]. Also, the activity change, negative = cytotoxicity in [15] was 0.328% [at 0.55 µM]; in assay [18] it was -14.9% [at 0.55 µM]. Besides, in assay [16], the activation was 2.58% [at 0.756 µM]. Besides, the viability change, negative = cytotoxic in assay [17] was -0.425% [at 0.756 µM].

On to `NC(=O)c1ncn([C@@H]2O[C@H](CO)[C@@H](O)[C@H]2O)c1O`, for which the Potency entry in assay [1], in [2], in assay [3], in assay [4], in assay [6] and in [7] was “inactive” in each case. For the same compound, the Potency result (in assay [8]; with Aromatase (Homo sapiens); in [10]; in assay [11]; in assay [12]) was “inactive” each time. Also, the result in assay [5], in assay [9], in assay [13], in assay [17] and in assay [18] was inactive.
